Assay results as given in PubChem BioAssay (NCI).
This is part of a sample that, as a whole, favours compounds with a hit. Of some 79,000 tested, about 15% had one in any assay. Activity calls are given as the source filed them. Cut-off read from the data, not from the text of the source: active = growth inhibition above about 70%; inactive = the rest.

Experiments:
[1] = NCI Yeast Anticancer Drug Screen. Data for the rad50 strain (AID 155);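 note: 0% = growth of vehicle-only cultures of the same strain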; conditions: S. cerevisiae rad50 strain growth inhibition; at 50.0 µM; stronger effect = higher value
In short: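 Readout: growth inhibition relative to vehicle-treated cultures. Compound exposure was carried out in a genetically defined yeast strain deficient in DNA damage repair.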

[2] = NCI Yeast Anticancer Drug Screen. Data for the mec2-1 strain (AID 157); conditions: S. cerevisiae mec2-1 strain, at 50.0 µM, stronger effect = higher value
In short: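 Mutant yeast (mec2-1) grown with compound; growth inhibition relative to vehicle control reported.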

[3] = NCI Yeast Anticancer Drug Screen. Data for the sgs1 mgt1 strain (AID 161);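 note: 0% = growth of cultures given vehicle only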; conditions: S. cerevisiae sgs1 mgt1 strain, at 50.0 µM, stronger effect = higher value
In short: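 Compounds are added to genetically altered yeast, and growth is compared with cultures given vehicle alone to give percent inhibition.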

[4] = NCI Yeast Anticancer Drug Screen. Data for the cln2 rad14 strain (AID 165);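 note: 0% = growth equal to vehicle treated cultures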; conditions: S. cerevisiae cln2 rad14 strain, at 50.0 µM, stronger effect = higher value
In short: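 Readout is yeast growth inhibition versus vehicle-treated controls, using a strain with cln2 and rad14 alterations exposed to compound.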

[5] = NCI Yeast Anticancer Drug Screen. Data for the bub3 strain (AID 167); conditions: S. cerevisiae bub3 mutant strain, at 50.0 µM, stronger effect = higher value
In short: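 Readout: yeast growth inhibition, expressed relative to vehicle-only wells. The test organism is a mutant strain from a panel with lesions in DNA repair or checkpoint genes.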

[6] = NCI Yeast Anticancer Drug Screen. Data for the mlh1 rad18 strain (AID 175); conditions: S. cerevisiae mlh1 rad18 strain growth inhibition; at 50.0 µM; stronger effect = higher value
In short: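 Genetically defined yeast (DNA repair-deficient) exposed to compounds; growth inhibition determined relative to vehicle.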

## Oc1ccccc1/C=N/C(O)C(Cl)(Cl)Cl (stereo not drawn)
[1]
  growth inhibition: 30.2% (inactive)
[2]
  growth inhibition: 31.6% (inactive)
[3]
  growth inhibition: 34.9% (inactive)
[4]
  growth inhibition: 41.3% (inactive)
[5]
  growth inhibition: 48.1% (inactive)
[6]
  growth inhibition: 30.6% (inactive)

## CC1CNCCN1c1ccc(Cl)cc1 (stereo not drawn)
[1]
  growth inhibition: 13.6% (inactive)
[2]
  growth inhibition: -20.8% (inactive)
[3]
  growth inhibition: 11.2% (inactive)
[4]
  growth inhibition: 20.1% (inactive)
[5]
  growth inhibition: 22.8% (inactive)
[6]
  growth inhibition: 6.15% (inactive)

## NC(c1ccccc1)P(=O)(O)O (stereo not drawn)
[1]
  growth inhibition: -12.7% (inactive)
[2]
  growth inhibition: -20.4% (inactive)
[3]
  growth inhibition: -29.9% (inactive)
[4]
  growth inhibition: 5.85% (inactive)
[5]
  growth inhibition: -8.75% (inactive)
[6]
  growth inhibition: -33.3% (inactive)

## CN(C)C1(c2ccc3ccccc3c2)CSC1
[1]
  growth inhibition: -0.4% (inactive)
[2]
  growth inhibition: -16.6% (inactive)
[3]
  growth inhibition: 0.55% (inactive)
[4]
  growth inhibition: -16.2% (inactive)
[5]
  growth inhibition: -29.8% (inactive)
[6]
  growth inhibition: 2.25% (inactive)

## N#Cc1ccc([N+](=O)[O-])cc1
[1]
  growth inhibition: -1.15% (inactive)
[2]
  growth inhibition: 9.25% (inactive)
[3]
  growth inhibition: 1.7% (inactive)
[4]
  growth inhibition: 1.2% (inactive)
[5]
  growth inhibition: -43.8% (inactive)
[6]
  growth inhibition: -43.9% (inactive)

## Clc1ccc(C(Cl)(Cl)Cl)c(Cl)c1
[1]
  growth inhibition: 9% (inactive)
[2]
  growth inhibition: 6.35% (inactive)
[3]
  growth inhibition: -9.3% (inactive)
[4]
  growth inhibition: -15.8% (inactive)
[5]
  growth inhibition: 17.9% (inactive)
[6]
  growth inhibition: 20.4% (inactive)

## O=S(=O)(N=S(CCCl)CCCl)c1ccccc1
[1]
  growth inhibition: 8.3% (inactive)
[2]
  growth inhibition: 11.3% (inactive)
[3]
  growth inhibition: 24.3% (inactive)
[4]
  growth inhibition: -7.95% (inactive)
[5]
  growth inhibition: 21.4% (inactive)
[6]
  growth inhibition: 21.4% (inactive)

## CC1(C)CN1C1=C(F)C(=O)C(N2CC2(C)C)=C(F)C1=O
[1]
  growth inhibition: 36.5% (inactive)
[2]
  growth inhibition: 68.2% (inactive)
[3]
  growth inhibition: 50.5% (inactive)
[4]
  growth inhibition: 8.45% (inactive)
[5]
  growth inhibition: 47.3% (inactive)
[6]
  growth inhibition: 74.3% (active)

## O=C(O)C(O)(c1ccccc1)c1ccsc1 (stereo not drawn)
[1]
  growth inhibition: 4.45% (inactive)
[2]
  growth inhibition: 2.15% (inactive)
[3]
  growth inhibition: -8.6% (inactive)
[4]
  growth inhibition: -28.9% (inactive)
[5]
  growth inhibition: 1.95% (inactive)
[6]
  growth inhibition: 8.8% (inactive)

## CC(C)CC(NC(=O)CF)C(=O)O (stereo not drawn)
[1]
  growth inhibition: 3.45% (inactive)
[2]
  growth inhibition: 0.05% (inactive)
[3]
  growth inhibition: -4.7% (inactive)
[4]
  growth inhibition: 1.4% (inactive)
[5]
  growth inhibition: 4.05% (inactive)
[6]
  growth inhibition: -3.05% (inactive)

## COc1ccc(C(=O)O)cc1[N+](=O)[O-] (tested in a mixture with another compound)
[1]
  growth inhibition: 9.25% (inactive)
[2]
  growth inhibition: 4.45% (inactive)
[3]
  growth inhibition: 5.55% (inactive)
[4]
  growth inhibition: 7.4% (inactive)
[5]
  growth inhibition: 11.4% (inactive)
[6]
  growth inhibition: 15.1% (inactive)

## CCOC(=O)C[S][Sn]([Cl])([Cl])[S]CC(=O)OCC
[1]
  growth inhibition: 0.6% (inactive)
[2]
  growth inhibition: -1.15% (inactive)
[3]
  growth inhibition: -3.65% (inactive)
[4]
  growth inhibition: -32% (inactive)
[5]
  growth inhibition: -5.2% (inactive)
[6]
  growth inhibition: -18.1% (inactive)

## COc1ccc(CN2CCCN(Cc3ccc(OC)cc3)C2c2ccc(N(CCCl)CCCl)cc2)cc1
[1]
  growth inhibition: 30.3% (inactive)
[2]
  growth inhibition: 2.4% (inactive)
[3]
  growth inhibition: 43.8% (inactive)
[4]
  growth inhibition: 19.8% (inactive)
[5]
  growth inhibition: -15.3% (inactive)
[6]
  growth inhibition: 35.8% (inactive)

## CN(C)C(=S)Oc1cc(Cl)c(S(=O)(=O)F)cc1Cl
[1]
  growth inhibition: 99.5% (active)
[2]
  growth inhibition: 98.8% (active)
[3]
  growth inhibition: 99.2% (active)
[4]
  growth inhibition: 95.8% (active)
[5]
  growth inhibition: 99.2% (active)
[6]
  growth inhibition: 99% (active)

## CCCCC[CH2][Sn](=[O])[CH2]CCCCC
[1]
  growth inhibition: 8.25% (inactive)
[2]
  growth inhibition: 3.35% (inactive)
[3]
  growth inhibition: -9.4% (inactive)
[4]
  growth inhibition: -24.6% (inactive)
[5]
  growth inhibition: 6.8% (inactive)
[6]
  growth inhibition: -11.4% (inactive)

## CCC[CH2][Sn]1([CH2]CCC)[O]CC2(CCCCC2)C[O]1
[1]
  growth inhibition: 99.6% (active)
[2]
  growth inhibition: 99.8% (active)
[3]
  growth inhibition: 99.2% (active)
[4]
  growth inhibition: 99.5% (active)
[5]
  growth inhibition: 99.7% (active)
[6]
  growth inhibition: 99.6% (active)

## CN(C)P(=S)(CCPc1ccccc1)N(C)C (stereo not drawn)
[1]
  growth inhibition: -13.5% (inactive)
[2]
  growth inhibition: -23.6% (inactive)
[3]
  growth inhibition: -12.8% (inactive)
[4]
  growth inhibition: 2.95% (inactive)
[5]
  growth inhibition: -5.75% (inactive)
[6]
  growth inhibition: -5.8% (inactive)

## [Cl][Sn]1([Cl])[CH2]CCCCCC[CH2][Sn]([Cl])([Cl])[CH2]CCCCCC[CH2]1
[1]
  growth inhibition: 26.4% (inactive)
[2]
  growth inhibition: 6.75% (inactive)
[3]
  growth inhibition: 24.1% (inactive)
[4]
  growth inhibition: 33.8% (inactive)
[5]
  growth inhibition: -2.05% (inactive)
[6]
  growth inhibition: 18.7% (inactive)

## Cc1cc(CCl)c(O)c(CCl)c1
[1]
  growth inhibition: -22.1% (inactive)
[2]
  growth inhibition: 0.5% (inactive)
[3]
  growth inhibition: -4.7% (inactive)
[4]
  growth inhibition: -49.7% (inactive)
[5]
  growth inhibition: -18.9% (inactive)
[6]
  growth inhibition: 22.5% (inactive)

## O=C1C2C3c4ccccc4C(C2C(=O)N1c1ccccc1)[n+]1ccccc13 (stereo not drawn)
[1]
  growth inhibition: 47.8% (inactive)
[2]
  growth inhibition: 16.1% (inactive)
[3]
  growth inhibition: 41.7% (inactive)
[4]
  growth inhibition: -13.2% (inactive)
[5]
  growth inhibition: 7.1% (inactive)
[6]
  growth inhibition: 30.2% (inactive)

## Cc1cccc(NC(N)=S)c1
[1]
  growth inhibition: 11.6% (inactive)
[2]
  growth inhibition: 1.55% (inactive)
[3]
  growth inhibition: 5.65% (inactive)
[4]
  growth inhibition: -4.35% (inactive)
[5]
  growth inhibition: -8.15% (inactive)
[6]
  growth inhibition: 8.35% (inactive)

## CCNCCc1ccc(N)cc1
[1]
  growth inhibition: 5.05% (inactive)
[2]
  growth inhibition: -2.95% (inactive)
[3]
  growth inhibition: 0.8% (inactive)
[4]
  growth inhibition: -6.75% (inactive)
[5]
  growth inhibition: 1.85% (inactive)
[6]
  growth inhibition: -2.65% (inactive)

## CC(=O)C1CCC2C3CC=C4CC(OOS(=O)c5ccc(C)cc5)CCC4(C)C3CCC12C (stereo not drawn)
[1]
  growth inhibition: 43.2% (inactive)
[2]
  growth inhibition: 20.1% (inactive)
[3]
  growth inhibition: 46.2% (inactive)
[4]
  growth inhibition: -31.4% (inactive)
[5]
  growth inhibition: 22.4% (inactive)
[6]
  growth inhibition: 24.1% (inactive)

## CCCCOC(=O)c1ccccc1C(=O)OCc1ccccc1
[1]
  growth inhibition: -3.45% (inactive)
[2]
  growth inhibition: -11.7% (inactive)
[3]
  growth inhibition: -2.85% (inactive)
[4]
  growth inhibition: -43.7% (inactive)
[5]
  growth inhibition: 2.8% (inactive)
[6]
  growth inhibition: -5.25% (inactive)

## CC(C)NC(=O)C(Cl)CCl (stereo not drawn)
[1]
  growth inhibition: 13.7% (inactive)
[2]
  growth inhibition: 8.9% (inactive)
[3]
  growth inhibition: 18.3% (inactive)
[4]
  growth inhibition: 11.5% (inactive)
[5]
  growth inhibition: 2.8% (inactive)
[6]
  growth inhibition: 6.7% (inactive)

## CN(C)C1C(=O)C(C(=O)NP(=O)(NCCCO)N(CCCl)CCCl)=C(O)C2(O)C(=O)C3=C(O)c4c(O)cccc4C(C)(O)C3CC12 (stereo not drawn)
[1]
  growth inhibition: 27.6% (inactive)
[2]
  growth inhibition: 20.1% (inactive)
[3]
  growth inhibition: 21.9% (inactive)
[4]
  growth inhibition: 15.3% (inactive)
[5]
  growth inhibition: 25.6% (inactive)
[6]
  growth inhibition: 6.9% (inactive)

## O=[As](O)(O)Cc1ccccc1
[1]
  growth inhibition: 3.75% (inactive)
[2]
  growth inhibition: 2.45% (inactive)
[3]
  growth inhibition: -9.6% (inactive)
[4]
  growth inhibition: -16.6% (inactive)
[5]
  growth inhibition: -2.55% (inactive)
[6]
  growth inhibition: -22.8% (inactive)

## O=C1c2ccccc2C(=O)c2ccccc21
[1]
  growth inhibition: 37% (inactive)
[2]
  growth inhibition: 5.25% (inactive)
[3]
  growth inhibition: 1.95% (inactive)
[4]
  growth inhibition: -29.4% (inactive)
[5]
  growth inhibition: 25.5% (inactive)
[6]
  growth inhibition: 47.5% (inactive)

## CCOP(=O)(OCC)Oc1c(Cl)c(Cl)c(O)c(Cl)c1Cl
[1]
  growth inhibition: -23.1% (inactive)
[2]
  growth inhibition: -15.7% (inactive)
[3]
  growth inhibition: 4.2% (inactive)
[4]
  growth inhibition: -17.6% (inactive)
[5]
  growth inhibition: 6.4% (inactive)
[6]
  growth inhibition: -8.5% (inactive)

## CCOC12CC3C4=CCOC5CC(=O)N6c7ccccc7C1(CCN2C4)C6C53 (stereo not drawn)
[1]
  growth inhibition: 15.8% (inactive)
[2]
  growth inhibition: -39.2% (inactive)
[3]
  growth inhibition: -9.45% (inactive)
[4]
  growth inhibition: 18.9% (inactive)
[5]
  growth inhibition: 9.05% (inactive)
[6]
  growth inhibition: -1.2% (inactive)

## CC1(C(=N)N)CCOC1=O (stereo not drawn)
[1]
  growth inhibition: 4.4% (inactive)
[2]
  growth inhibition: 18.5% (inactive)
[3]
  growth inhibition: -10.8% (inactive)
[4]
  growth inhibition: 4.5% (inactive)
[5]
  growth inhibition: -1% (inactive)
[6]
  growth inhibition: 7.55% (inactive)

## Cc1cc(N)ccc1N
[1]
  growth inhibition: 7.15% (inactive)
[2]
  growth inhibition: 11.2% (inactive)
[3]
  growth inhibition: 14.2% (inactive)
[4]
  growth inhibition: 4.25% (inactive)
[5]
  growth inhibition: -6% (inactive)
[6]
  growth inhibition: -2.9% (inactive)

## COc1ccc(C(OCC2OC(n3ccc(Oc4c(F)c(F)c(F)c(F)c4F)nc3=O)CC2OP(OCCC#N)N(C(C)C)C(C)C)(c2ccccc2)c2ccc(OC)cc2)cc1 (stereo not drawn)
[1]
  growth inhibition: 18.1% (inactive)
[2]
  growth inhibition: 4.8% (inactive)
[3]
  growth inhibition: 6.65% (inactive)
[4]
  growth inhibition: -9.2% (inactive)
[5]
  growth inhibition: -7.2% (inactive)
[6]
  growth inhibition: -2.65% (inactive)
